# Reference: publication PMC4336329 (PLoS ONE, 2015)
# Out of some 310,000 compounds screened, about 14,000 (4.5%) showed an effect of 50% or more. The effect is printed as a negative number. This excerpt belongs to a sample that is enriched for strong results.
# Biological target: human ether-à-go-go-related gene (hERG) potassium channel (human, UniProt Q12809)
# Assay: primary screen, population patch clamp on CHO cells stably expressing hERG; higher = less effect of the substance
# Procedure: Briefly, Chinese hamster ovary (CHO) cells stably expressing the hERG channel were dislodged from tissue culture flasks and dispensed into PPC plates. […] During the recording, background leak currents were estimated by a 100 ms step to -80 mV from an initial holding potential of -70 mV and subtracted from the subsequent current measurement. The campaign was conducted in two phases using slight differences in recording protocol. In the first phase, the initial voltage pulse used a 100 ms step to -30 mV from a holding potential of -70 mV, a 2 s conditioning step to +25 mV, and a 2 s test step to -30 mV. During the second phase of the screen, the potential during the conditioning step was raised to +45 mV. In both phases of the campaign, a secondary voltage pulse was applied using the same parameters as the second phase initial pulse. The initial and secondary pulses were applied in the absence of compound, and upon application of 1 μM and 10 μM test concentrations. […]
# 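Further: peak tail current of the secondary pulse compared with the same well before compound.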
# Sequence of human ether-à-go-go-related gene (hERG) potassium channel (Q12809 whole entry, looked up): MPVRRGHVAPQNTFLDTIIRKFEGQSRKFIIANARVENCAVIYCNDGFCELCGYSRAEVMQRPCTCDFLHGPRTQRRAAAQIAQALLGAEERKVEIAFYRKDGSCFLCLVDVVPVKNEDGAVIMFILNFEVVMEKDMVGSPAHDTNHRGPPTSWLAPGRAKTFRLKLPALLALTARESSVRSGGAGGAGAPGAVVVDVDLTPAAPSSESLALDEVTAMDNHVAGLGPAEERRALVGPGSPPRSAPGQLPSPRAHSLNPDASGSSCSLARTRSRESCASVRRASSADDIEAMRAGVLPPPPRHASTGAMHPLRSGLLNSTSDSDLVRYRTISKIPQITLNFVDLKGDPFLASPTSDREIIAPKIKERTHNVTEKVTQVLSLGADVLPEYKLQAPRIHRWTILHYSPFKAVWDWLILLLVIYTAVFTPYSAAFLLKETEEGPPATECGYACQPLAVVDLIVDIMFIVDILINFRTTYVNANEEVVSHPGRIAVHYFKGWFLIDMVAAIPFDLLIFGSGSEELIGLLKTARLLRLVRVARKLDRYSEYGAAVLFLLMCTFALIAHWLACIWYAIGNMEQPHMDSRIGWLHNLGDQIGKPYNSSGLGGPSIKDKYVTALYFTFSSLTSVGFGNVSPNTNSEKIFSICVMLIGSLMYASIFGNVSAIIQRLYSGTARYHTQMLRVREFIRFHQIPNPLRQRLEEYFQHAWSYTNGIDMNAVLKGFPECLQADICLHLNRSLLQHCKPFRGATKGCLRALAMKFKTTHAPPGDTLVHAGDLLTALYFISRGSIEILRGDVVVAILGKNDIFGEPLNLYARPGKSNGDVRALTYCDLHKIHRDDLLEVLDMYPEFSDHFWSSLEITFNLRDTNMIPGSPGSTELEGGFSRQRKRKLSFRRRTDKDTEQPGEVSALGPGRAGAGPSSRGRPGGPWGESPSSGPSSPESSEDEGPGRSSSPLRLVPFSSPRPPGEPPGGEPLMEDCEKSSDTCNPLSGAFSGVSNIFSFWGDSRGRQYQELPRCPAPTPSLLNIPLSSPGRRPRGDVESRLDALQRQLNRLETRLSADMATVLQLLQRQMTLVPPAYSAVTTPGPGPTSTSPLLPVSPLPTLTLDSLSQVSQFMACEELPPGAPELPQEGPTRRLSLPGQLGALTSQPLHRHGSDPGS
row,Compound,"hERG current change (%, negative = inhibition) at 10uM"
1,CCCCNC(=S)Nc1ccc(C(F)(F)F)cc1,-52.8%
2,CC(C)N(C(=O)COC(=O)CNC(=O)c1ccc(Br)cc1)c1ccccc1,-15.5%
3,Cc1ncc(CN2CCCC(C(=O)c3ccc(C(C)(C)C)cc3)C2)s1 (stereo not drawn),-72.8%
4,Cc1cc(C)n(CC(C)NC(=O)c2cc(COc3c(F)cccc3F)on2)n1 (stereo not drawn),1.49%
5,Clc1ccccc1CN1CCN(c2ccccc2Cl)CC1,16%
6,CCc1noc(C)c1C(=O)Nc1cc(C(F)(F)F)ccc1-n1cncn1,-21.3%
7,COc1ccc(CCNC(=O)CCC(=O)N2CCN(S(=O)(=O)c3ccccc3)CC2)cc1OC,4.4%
8,C/C(NC(=O)c1cccs1)=C1\C(=O)C[C@@H]2[C@H]1C2(C)C,-19.6%
9,COCCCNC(=O)[C@H]1N2C(=O)c3ccccc3C2SC1(C)C (stereo partly drawn),15.3%
10,CCN1CCN(CCCNC(=O)c2ccccc2NC(=O)C2=C(C)OCCS2)CC1,1.11%
11,CN(CC(=O)NCc1ccccc1)Cc1ccc(Cl)cc1,-22.9%
12,CN1CCN(C2Cc3ccc(F)cc3Sc3cc(F)c(Cl)cc32)CC1.CS(=O)(=O)O.O (stereo not drawn),-77.3%
13,CCOC(=O)COc1cc(OCC(=O)OCC)c2c(=O)cc(-c3ccccc3)oc2c1,-62.6%
14,CCOc1ccc(S(N)(=O)=O)cc1-c1nc2c(C(C)(C)C)nn(C)c2c(=O)[nH]1,10.9%
15,Cc1cc(C)c(C(=O)N(C)CC2CCCN(CCc3ccccc3F)C2)o1 (stereo not drawn),-70.4%
16,O=C(NCCc1ccccn1)c1ccc(OC2CCN(CCc3ccccc3)CC2)cc1,-41.9%
17,COc1ccc(NC(C)=O)cc1NC(=O)CN1CCN(C(=O)c2ccco2)CC1,13.9%
18,OC(COCC(F)(F)C(F)(F)C(F)(F)C(F)F)Cn1c2ccc(Cl)cc2c2cc(Cl)ccc21 (stereo not drawn),-9.49%
19,CCCOc1ccc(/C(O)=C2/C(=O)C(=O)N(CCCOC)C2c2cccnc2)cc1 (stereo not drawn),-5.91%
20,CC(C)Oc1cccc(C(=O)C2CCCN(Cc3cccn3-c3cccnc3)C2)c1 (stereo not drawn),-27.7%
21,CCc1ccc(NC(=O)C(=O)NCC2CCCO2)cc1 (stereo not drawn),10%
22,O=C(Nc1nc(-c2ccco2)c(-c2ccco2)s1)c1cnccn1,3.8%
23,O=C1CN(C(=O)COc2ccc([N+](=O)[O-])cc2Cl)c2ccccc2N1,-61.2%
24,O=C(C1CCC1)N(CCc1ccccc1)Cc1nc2ccccc2c(=O)[nH]1,-4.04%

row,Compound,"hERG current change (%, negative = inhibition) at 10uM"
1,Cc1ccccc1NC(=O)CN1CCC(NC(=O)Nc2ccccc2)CC1,-35.9%
2,CCCCOCCCn1c(-c2ccco2)nc2nc3ccccc3nc21,-55.9%
3,Cc1ccc(C(c2nnnn2CCc2ccccc2)N2CCSCC2)cc1 (stereo not drawn),-13.5%
4,Cc1cccc(Cc2nnc(CCC(=O)N(C)C3CCOC3)o2)c1 (stereo not drawn),18.6%
5,CN(CCC1CCOCC1)Cc1cn[nH]c1-c1ccc(-c2ccccc2)cc1,-62.6%
6,c1ccc(C(c2ccccc2)c2noc(CN3CCN(CC4CC4)CC3)n2)cc1,-61.6%
7,O=C(CCNS(=O)(=O)c1ccc(Cl)cc1)OCC(=O)N1CCN(C(=O)c2ccco2)CC1,-47.4%
8,O=C(CCC1CCN(C(=O)c2cncs2)CC1)Nc1ccccc1,-4.83%
9,CCCCNC(=S)N/N=C/c1ccccc1F,2.81%
10,NC(=O)CNC(=O)C1CCN(S(=O)(=O)c2ccc(-n3cnnn3)cc2)CC1,-41.4%
11,Cc1ccc(/C=N/NC(=O)CSc2nnc(-c3ccccc3)n2-c2ccc(Cl)cc2)o1,-21.8%
12,O=C(Cn1ncc2c3ccccc3n(Cc3ccccc3F)c2c1=O)NCCN1CCOCC1,-55.2%
13,CCOC(=O)C1(CCOC)CCN(Cc2ccccc2-c2ccco2)CC1,-22.4%
14,Cc1ccc(Nc2ncc(C(=O)NCCCN3CCN(C)CC3)c3ccccc23)cc1Cl,-61.1%
15,N#Cc1ccc(NC(=O)CN2C(=O)NC(Cc3ccccc3)C2=O)cc1 (stereo not drawn),-57.7%
16,Cc1nc2ncnn2c(C)c1CCC(=O)N1CCc2ccccc21,-80.6%
17,c1ccc(COc2cncc(-c3cccnc3)c2)cc1,-17.8%
18,CN(C)CCN(C(=O)c1ccccc1Cl)c1nc2c(Cl)cccc2s1.Cl,-34.1%
19,Cc1ccc2c(c1)N(C(=O)CCC(=O)NC1CCCCCC1)CC(C)O2 (stereo not drawn),-18.5%
20,CCCC(OC(=O)CC1Sc2ccccc2NC1=O)C(=O)NCc1ccco1 (stereo not drawn),-13.8%
21,CCOc1ccc(-n2c(=O)c3ccccc3c3ccccc3c2=O)cc1,17.8%
22,CC(=O)c1ccc(NC(=O)Nc2ccncc2)cc1,15.3%
23,OC(CNC1Cc2ccccc2C1)COc1ccc(F)cc1 (stereo not drawn),-49.1%
24,COC(=O)c1ccc(COc2cccc3c2OC(C)(C)C3)cc1,28.7%

row,Compound,"hERG current change (%, negative = inhibition) at 10uM"
1,CCCOc1ccc(-c2c(C(=O)N/N=C(\C)c3ccco3)nnn2-c2nonc2N)cc1,22.5%
2,CCc1cc2c(NCCC(=O)O)nc(C)nc2s1,24.2%
3,CN(C)S(=O)(=O)c1cccc(NC(=O)Cn2cnc3ccccc3c2=O)c1,8.28%
4,COc1ccc(OC)c(/C=C2\S/C(=N/NC(=O)c3ccc4ccccc4c3)NC2=O)c1,16.5%
5,CCNc1c(NS(=O)(=O)c2ccc(OC)cc2)c(=O)oc2ccccc12,-24.3%
6,C=C(C)CN1CCN(S(=O)(=O)c2ccc(C)c(N(C)S(=O)(=O)c3ccc(C)cc3)c2C)CC1,-2.33%
7,CCC1CSC(Nc2ccc(C(=O)/C=C/c3cccc(C)c3)cc2)=N1 (stereo not drawn),14.4%
8,Cc1nn(C)c(Cl)c1CN1CCCC(CO)(Cc2ccccc2)C1 (stereo not drawn),-6.66%
9,COCCNc1c(-c2ccc(OC)cc2)nc2ccc(Cl)cn12,-39.5%
10,COc1ccc(NC(=S)N2CCN(C/C=C/c3ccccc3)CC2)c(OC)c1,-64.2%
11,CCN1CCN(c2nc(-c3ccccc3)nc3ccccc23)CC1,-63%
12,CCn1c(CCNC(=O)c2cccs2)nnc1SCC(=O)c1ccc(OC)cc1,7.05%
13,CCc1ccc(-c2cn(-c3nc(C)cc(C)n3)c(=N)o2)cc1,-71.8%
14,Cc1ccc(NC2CCCN(C(=O)c3cccc(-c4ncc[nH]4)c3)C2)cc1C (stereo not drawn),3.23%
15,CCN(CC)C(=O)/C(=C\c1ccc2c(c1)OCO2)NC(=O)c1ccc(Br)cc1,-63.5%
16,CCn1cc(C(=O)NCC2CCCO2)c2cc(OC)c(OC)cc2c1=O (stereo not drawn),19.4%
17,C[C@H](NS(=O)(=O)c1ccc2c(c1)OCCCO2)C(=O)N1CCN(Cc2ccc(C#N)cc2)CC1,-61.1%
18,COc1cc(CN2CCN(C(c3ccccc3)c3ccccc3)CC2)cc(OC)c1OC.O=C(O)C(=O)O,-17.2%
19,S=c1[nH]nc(CSCc2ccccc2Cl)n1-c1ccccc1,0.868%
20,COc1ccc(Cl)cc1N1C(=O)C2CCCN2C1c1ccccc1F (stereo not drawn),-0.486%
21,CC(=O)CCS(=O)(=O)c1ccc(C)c(C)c1,1.19%
22,Cc1cc(N2CCN(C(=O)/C=C/C(=O)O)CC2)c2ccccc2n1,32.4%
23,CC(=O)c1ccc(N2CCN(C(=O)/C=C/c3ccc(S(=O)(=O)N4CCOCC4)cc3)CC2)cc1,-30.3%
24,N#C/C(=C\c1cccc([N+](=O)[O-])c1)C(=O)NCc1cccnc1,-50.8%

row,Compound,"hERG current change (%, negative = inhibition) at 10uM"
1,CC1(/[N+]([O-])=C/c2cccc(Cl)c2)CCCCC1=O (stereo not drawn),4.74%
2,CCN1/C(=C2\C(=O)N(c3ccccc3)N=C2C)C=Cc2cc(C)ccc21,-40%
3,O=C(C1CCN(S(=O)(=O)c2ccc(Cl)cc2)CC1)N1CCCCCCC1,-16.1%
4,COC(=O)C1=CO[C@@H](O[C@@H]2O[C@H](CO)[C@@H](O)[C@H](O)[C@H]2O)[C@H]2[C@@H]1C(=O)C[C@@H]2C,23.3%
5,Cc1ccc(-c2cc(C(F)(F)F)n3nc(C(=O)Nc4c(C)n(C)n(-c5ccccc5)c4=O)cc3n2)cc1,-14.3%
6,CCCc1cc(N2CCCC(C(=O)Nc3cc(Cl)ccc3OC)C2)n2ncnc2n1 (stereo not drawn),-70.8%
7,CC(=O)Nc1ccc(NC(=O)Cn2c(CC(=O)N3CCCC3)nc3ccccc32)cc1,9%
8,CC1CCCN(CCC(=O)Nc2ccc3c(c2)CCC3)C1.Cl (stereo not drawn),-33.5%
9,CCOc1ccc(N=Cc2c(O)n(-c3ccc(C)c(C)c3)c(=O)[nH]c2=O)cc1,-1.8%
10,CN(C)c1nc(-c2cccnc2)nc(-c2ccccc2)c1C#N,10.3%
11,Cc1cc(C)c2cc(C#N)c(NCCOC(=O)c3ccccc3C)nc2c1,-54.8%
12,O=C(NCC(=O)N1CCN(S(=O)(=O)c2ccccc2)CC1)c1ccc2ccccc2c1,-53.5%
13,O=C(OCC(=O)N1CCOCC1)c1ccccc1Cc1ccccc1,-35.2%
14,CC(=O)NCCC(=O)Nc1cc(S(=O)(=O)N2CCOCC2)ccc1Oc1ccccc1,-8.45%
15,CNC(=O)CSc1nnc(-c2ccco2)n1-c1cc(C)ccc1C,-2.95%
16,COc1ccc(C(CNC(=O)CNC(=O)c2cccc(Cl)c2)N2CCCC2)cc1 (stereo not drawn),-33.8%
17,CCn1nnnc1SCC(=O)Nc1cccc(NC(C)=O)c1,-1.06%
18,O=[N+]([O-])c1cc(/C=N/O)ccc1Oc1ccccc1Cl,-16%
19,COc1ccc(C2c3[nH]c4ccccc4c3C[C@H]3C(=O)N(c4ccccc4C(=O)N4CCC[C@H]4C(=O)O)C(=O)N23)cc1 (stereo partly drawn),3.11%
20,CC(C)c1ccc(OCc2nc(-c3ccccn3)no2)c(Br)c1,-10.6%
21,Cc1cc(C)n(CCC(=O)Nc2ccc3c(c2)OCCO3)n1,17.1%
